Measured values as given in PubChem BioAssay (NCI).
This is part of a sample that, as a whole, favours compounds with a hit. Of some 83,000 tested, about 20% had one in any assay.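 Note: values are percent growth. 100 is the growth of untreated cells, values between 100 and 0 indicate rising inhibition; between -100 and 0 indicates cell death.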 Activity calls are given as the source filed them. How the source made its calls: active means growth percent below 10; inactive means the rest.

Columns and labels:
Assay in all cases: NCI-60 one-dose screen, 48 h (100 = growth as untreated, 0 = no growth, -100 = all killed)
Conditions in all cases: 10 µM unless noted
[1] = test system: NCI-H23 lung
[2] = test system: NCI-H226 lung
[3] = test system: NCI-H322M lung
[4] = test system: HOP-62 NSCLC
[5] = test system: NCI-H460 lung
[6] = test system: HOP-92 NSCLC
[7] = test system: A549/ATCC NSCLC
[8] = test system: 786-0 renal
[9] = test system: COLO 205 colon
[10] = test system: DU-145 prostate
[11] = test system: K-562 leukemia
[12] = test system: MALME-3M melanoma
[13] = test system: MDA-MB-231 breast
[14] = test system: RXF 393 renal
[15] = test system: SF-268 CNS
[16] = test system: SF-295 CNS
[17] = test system: SF-539 CNS
[18] = test system: UACC-257 melanoma
[19] = test system: M14 melanoma
[20] = test system: NCI-H522 lung

Measured: growth

COc1cc2c(cc1O)[C@@]1(C)[C@H](c3ccccc3Br)OC(=O)N1CC2
inactive: [1] 94.3% | [2] 83.9% | [3] 116% | [4] 97.3% | [5] 96.5% | [6] 82.8% | [7] 79.6% | [8] 104% | [9] 117% | [10] 101% | [11] 75% | [12] 83.1% | [13] 95.6% | [14] 99.5% | [15] 94.7% | [16] 102% | [17] 95.1% | [18] 83.5% | [19] 88.3%

Cc1ccc(-c2nc(C(Cl)Cl)nc3cc(C)nn23)cc1
active: [1] -18.4% | [3] -24.9% | [4] 7.49% | [5] -64.8% | [7] -4.14% | [9] -36.6% | [10] -12.6% | [12] -12.2% | [13] 8.58% | [14] -66% | [19] -9.67%
inactive: [2] 70.2% | [6] 35% | [8] 81.8% | [11] 11.2% | [15] 21.4% | [16] 17.8% | [17] 35.1% | [18] 55.8%

Cc1cc(N2CCN(C)CC2)nc(NCc2cc(Nc3ccnc4cc(Cl)ccc34)ccc2F)n1
inactive: [1] 25.4% | [2] 40.1% | [10] 10.5%
active: [3] 8.43% | [4] -14.2% | [5] -54.3% | [6] 5.13% | [20] -8.53% | [7] -17% | [8] -26.9% | [9] -61.6% | [11] 2.5% | [12] -76.6% | [13] -56.5% | [14] -70.9% | [15] 8.21% | [16] -70.1% | [17] -83.4% | [18] -73.5% | [19] -65%

COc1cc(/C=C2\CN(S(=O)(=O)c3ccc(C)cc3)C/C(=C\c3cc(CN4CCCCC4)c(O)c(OC)c3)C2=O)cc(CN2CCCCC2)c1O
active: [1] -64% | [2] -52.5% | [3] -74.4% | [4] -81.7% | [5] -72.5% | [6] -75.3% | [7] -84.9% | [8] -65.4% | [9] -90.2% | [10] -88.1% | [11] -24.2% | [12] -82.4% | [13] -73.1% | [14] -72.1% | [15] -61.1% | [16] -74.7% | [17] -84.8% | [18] -89.6% | [19] -89%

CC1(C)OC(=O)C(=Cc2cccc(Br)c2)C(=O)O1
inactive: [1] 103% | [2] 96.2% | [3] 113% | [4] 88.1% | [5] 105% | [6] 85.8% | [20] 77.5% | [7] 87.9% | [8] 109% | [9] 104% | [10] 112% | [11] 98.6% | [12] 108% | [13] 107% | [14] 96.4% | [15] 102% | [16] 102% | [17] 108% | [18] 85.8% | [19] 109%

CC/C=C\C/C=C/C=C1/C(=O)C=C[C@@H]1C/C=C\CCCC(=O)OC
active: [8] -15% | [11] 2.34% | [13] 4.18%
inactive: [1] 24.9% | [2] 55.7% | [3] 95.8% | [4] 36.1% | [5] 76.2% | [6] 42.4% | [7] 80.8% | [9] 14.1% | [10] 40.1% | [12] 35% | [14] 32.9% | [15] 21.9% | [16] 81.8% | [17] 26.8% | [18] 66.5% | [19] 32.1%

COc1ccc(/C=C/C(=O)c2ccc(Nc3nc(Nc4ccc(F)cc4)nc(Nc4ccc(Cl)cc4)n3)cc2)cc1
inactive: [1] 93.3% | [2] 122% | [3] 152% | [4] 112% | [5] 94.2% | [6] 44.7% | [7] 90.5% | [8] 92.6% | [9] 96% | [10] 104% | [11] 85.4% | [12] 164% | [13] 95.3% | [15] 100% | [16] 81.8% | [17] 109% | [18] 107% | [19] 95.2%
active: [14] 1.27%

COc1ccc(C2=NN(C(=O)c3cc(OC)c(OC)c(OC)c3)C(c3ccc(N(C)C)cc3)C2)cc1 (configuration not stated)
active: [5] 3.74% | [9] 5.9% | [13] 9.57% | [14] -18.5% | [16] 1.04% | [17] -37% | [19] 2.04%
inactive: [1] 26.4% | [2] 20.6% | [3] 48.3% | [4] 54.5% | [6] 21.6% | [7] 30% | [8] 13.6% | [10] 10.7% | [11] 44.2% | [12] 84% | [15] 46.6% | [18] 62.6%

COc1cccc2c(N=NC(=O)c3ccc(S(N)(=O)=O)cc3)c(O)[nH]c12
inactive: [1] 99.4% | [2] 95.8% | [3] 99.7% | [4] 102% | [5] 104% | [6] 118% | [20] 87.1% | [7] 95.5% | [8] 95.6% | [9] 109% | [10] 115% | [11] 98.5% | [12] 103% | [13] 102% | [14] 106% | [15] 106% | [16] 102% | [17] 102% | [18] 107% | [19] 102%

COc1ccc2cc(-c3ccc(-c4ccc(C(=N)N)s4)s3)ccc2c1
active: [1] 0.368% | [4] -8.34% | [5] -59.8% | [20] -46.7% | [7] -18.9% | [8] -53.6% | [9] -4.44% | [10] -67.2% | [11] -42.8% | [13] -15.2% | [14] -25.9% | [15] -33.9%
inactive: [2] 97% | [3] 22.6% | [6] 65.5% | [12] 101% | [16] 86% | [17] 89.5% | [18] 62.8% | [19] 36.2%

Cc1ccc(/C=C2\CN(C(=O)C(Cl)Cl)C/C(=C\c3ccc(C)cc3)C2=O)cc1
active: [1] -35.9% | [2] -11.7% | [3] -53.7% | [4] -16.4% | [5] -56.1% | [6] -47.9% | [7] 2.86% | [8] -68.6% | [9] -63% | [10] -82.7% | [11] -0.0477% | [12] -56.5% | [13] -3.27% | [14] -88.1% | [15] -20.4% | [16] -7.46% | [17] -86.4% | [18] -33.1% | [19] -65.6%

COc1ccc2nc3ccccc3c(NCc3ccc(F)cc3)c2c1
inactive: [1] 14% | [2] 30% | [3] 22.6% | [4] 28.2% | [7] 19.7% | [10] 16.5% | [13] 16.7% | [15] 34.6% | [16] 14.4% | [19] 15.3%
active: [5] 5.47% | [6] -11.3% | [8] 6.83% | [9] -54.4% | [11] 1.95% | [12] -5.2% | [14] -18.9% | [17] 3.85% | [18] -11.1%

CCNc1nc(-c2ccc(F)cc2)c(C#N)c(=O)n1C
active: [6] -1.14%
inactive: [1] 73.8% | [2] 55% | [3] 57.2% | [4] 51.8% | [5] 74.7% | [20] 52.1% | [7] 58.9% | [8] 64.3% | [9] 62.8% | [10] 63.4% | [11] 100% | [12] 93% | [13] 33.6% | [14] 44% | [15] 58.5% | [16] 59.7% | [17] 59.7% | [18] 102% | [19] 82.8%

C=C1C(=O)O[C@H]2[C@H]1CC/C(COC(=O)/C=C\C(=O)NCc1ccc(Cn3c(=O)sn(-c4ccccc4)c3=O)cc1)=C\CC[C@@]1(C)O[C@@H]21
inactive: [1] 92.1% | [2] 105% | [3] 107% | [4] 105% | [5] 96.7% | [6] 84.4% | [7] 98% | [8] 70.5% | [10] 55.7% | [11] 16.2% | [12] 55.9% | [13] 85.6% | [14] 84.3% | [15] 99.1% | [16] 103% | [17] 92% | [18] 73.8% | [19] 47.8%
active: [20] -5.66% | [9] 9.17%

O=C(CN1C(=O)NC2NC(=O)NC21)N/N=C/c1ccc(Cl)cc1Cl (configuration not stated)
inactive: [1] 102% | [2] 95.6% | [3] 104% | [4] 114% | [5] 105% | [6] 125% | [20] 93.3% | [7] 110% | [8] 96.6% | [9] 125% | [10] 113% | [11] 105% | [12] 106% | [13] 109% | [14] 117% | [15] 99.6% | [16] 101% | [17] 93.3% | [18] 114% | [19] 104%

COc1cc2cc(Oc3ccc(NC(=O)Nc4ccccc4)cc3)c(C)nc2cc1OCCN1CCCCC1
inactive: [1] 96.5% | [2] 99.8% | [3] 114% | [4] 94.9% | [5] 33% | [6] 55.7% | [20] 106% | [7] 78.6% | [8] 68.3% | [9] 69.3% | [10] 89.6% | [13] 85.7% | [14] 53.5% | [15] 83.5% | [16] 100% | [18] 84%
active: [11] -45.6% | [12] -75% | [17] -80.4% | [19] -90.1%
